Measurements taken from PubChem BioAssay (NCATS).
Several values for one entry are separate records, joined by “and”; a condition that tells them apart may be missing. Identical values can stand only once. Records with an inconclusive call do not appear. A call without a number means that no potency is given here. Values without a mark were called inactive. Activity calls are given as the source filed them. Calls follow the shape of the dose curve; as a rule, active = well fitted curve in the direction sought with a large enough effect; inconclusive = small, poorly fitted or top-dose-only effect, or another doubt; inactive = no such curve, though single readings can be large; an effect the other way counts as inactive or inconclusive.

Columns and labels:
[1] = biological target: Calcium and integrin-binding protein 1 (Homo sapiens) (UniProt Q99828); assay: Primary qHTS for Identification of Calcium Integrin Binding Protein 1 (CIB1) Competitor (AID 1508620);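 also: GST tagged CIB1 binding a fluorescein labelled alphaIIb integrin peptide tracer; top concentration of the series differs between compounds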
Calcium and integrin-binding protein 1 (Homo sapiens), sequence (Q99828 whole entry, looked up): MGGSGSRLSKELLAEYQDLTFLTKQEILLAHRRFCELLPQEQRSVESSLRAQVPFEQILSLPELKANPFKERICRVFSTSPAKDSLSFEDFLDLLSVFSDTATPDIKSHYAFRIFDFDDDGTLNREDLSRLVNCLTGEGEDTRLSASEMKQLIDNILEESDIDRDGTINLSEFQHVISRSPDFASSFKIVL
Summary of the method: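 Fluorescence polarization competition: CIB1-GST (1 uM final) preincubated with compound 15 min at room temperature, then FITC-labeled alphaIIb peptide (100 nM final) added for another 15 min. Polarization read at Ex 480/Em 540.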

[2] = Primary qHTS for inhibitors of nuclear receptor binding SET domain protein 2 (NSD2) in an isogenic RCH-ACV NSD2 p.E1099K mutant (9B) (AID 1645876); also: nearly all actives have a fitted effect of over 70% in size; also: potency is read from the fitted curve at half-maximal effect
[3] = Primary qHTS for inhibitors of nuclear receptor binding SET domain protein 2 (NSD2) in an RCH-ACV wild type WT cells (2C) (AID 1645877); also: nearly all actives have a fitted effect of over 70% in size; also: potency is read from the fitted curve at half-maximal effect

Row | SMILES | Potency [1] | Potency [2] | Potency [3] | activity change, negative = viability loss [2] | activity change, negative = cell killing [3]
1 | O=C(Nc1cccc(C(F)(F)F)c1)Nc1ccc(Br)cc1-c1nn[nH]n1 | inactive | inactive | inactive |  | 
2 | C=C1C(=O)O[C@@H]2[C@H]1CC[C@H](C)[C@]1(CCC(=O)O1)C2(C)O (stereo not given in full) | inactive | 20.5 µM (active) | 14.5 µM (active) |  | 
3 | COc1cc(O)c2c(c1)C1OC1C[C@H](O)[C@H](O)C(=O)/C=C\C[C@H](C)OC2=O (stereo not given in full) | inactive | 3.25 µM (active) | 2.05 µM (active) |  | 
4 | C=C[C@@]1(C)C=C2C(=O)C(O)=C3[C@](C)(C(=O)O)CC[C@@H]4C[C@]34[C@]2(O)C(=O)C1 | inactive | 10.1 µM (active) | 2.53 µM (active) |  | 
5 | CCCSc1nc(N[C@@H]2C[C@H]2c2ccc(F)c(F)c2)c2nnn([C@@H]3C[C@H](OCCO)[C@@H](O)[C@H]3O)c2n1 | inactive | 25.8 µM (active) | 18.3 µM (active) |  | 
6 | COc1cc(F)c(F)c(Nc2ccc(I)cc2F)c1NS(=O)(=O)C1(CC(O)CO)CC1 (stereo not given) | inactive | 18.3 µM (active) | 25.8 µM (active) |  | 
7 | CC(C)NC(=O)N1CC[C@H](N=C2Nc3cc(F)ccc3N(CC(F)F)c3ccc(Cl)cc32)C1 | inactive |  |  | -17% [at 9.23 µM] | 1.84% [at 9.23 µM]
8 | CCCOc1ccc(CCc2nc3cc(-c4c(C)noc4C)ccc3n2CCN2CCOCC2)cc1 | inactive | 8.33 µM (active) | 8.33 µM (active) |  | 
9 | O=S(=O)(NCc1ccccn1)c1ccc(Br)c2ccccc12 | inactive | inactive | inactive |  | 
10 | Cc1nc(Nc2cnn(C3CCNCC3)c2)nc2c1N(C)C(=O)c1cc3ccccc3cc1N2C | inactive | 5.15 µM (active) | 2.05 µM (active) |  | 
11 | C=CC(=O)N1CCCN(c2cc(NCCC(=O)O)nc(-c3ccccn3)n2)CC1 | inactive | inactive | inactive |  | 
12 | C=C(C)C(=O)O[C@H]1[C@H]2C(=C)C(=O)O[C@@H]2/C=C(\CO)CC/C=C(/C=O)[C@@H]1O | inactive | 12.7 µM (active) | 4.5 µM (active) |  | 
13 | C=C1C(=O)O[C@@H]2[C@H]1CC(=O)[C@H](C)[C@@](O)(C(=O)/C=C/C)[C@H]2OC(=O)C(C)CC (stereo not given in full) | inactive | 1.27 µM (active) | 0.45 µM (active) |  | 
14 | Cc1cc2c(c(=O)o1)C=C1CC[C@H]([C@H](C)Cn3cnc(=N)c4[nH]cnc43)C[C@@H]1O2 | inactive | inactive | inactive |  | 
15 | C1=C/COCc2cc(ccc2OCCN2CCCC2)Nc2nccc(n2)-c2cccc(c2)COC/1 | inactive | 325 nM (active) and 417 nM (active) | 258 nM (active) and 417 nM (active) |  | 
16 | O=C1Cc2c([nH]c3ccc(Br)cc23)-c2ncccc2N1 | inactive | 2.9 µM (active) | 2.58 µM (active) |  | 
17 | CC(/C=C/C(=O)NO)=C\[C@@H](C)C(=O)c1ccc(N(C)C)cc1 | inactive | 183 nM (active) and 1.05 µM (active) | 183 nM (active) and 934 nM (active) |  | 
18 | CC(=O)O[C@@H]1CC[C@@]2(C)C(CC[C@]3(C)C2[C@H](O)C=C2[C@H]4[C@@H](C)[C@H](C)CC[C@]4(C)CC[C@]23C)[C@@]1(C)C(=O)O (stereo not given in full) | inactive | inactive | inactive |  | 
19 | CC(C)/C=C1\NC(=O)C(C(C)C)n2c1nc1ccccc1c2=O (stereo not given) | inactive | inactive | inactive |  | 
20 | CCC/C=C\C=C/CCc1cc(O)c([C@@H]2O[C@H](CO)[C@@H](O)[C@H](O)[C@H]2O)c(O)c1C(=O)OC | inactive | inactive | inactive |  | 
21 | COc1cc(CCO)ccc1O[C@@H]1O[C@H](CO)[C@@H](O)[C@H](O)[C@H]1O | inactive | inactive | inactive |  | 
22 | CC1(C)C2CCC(CO[C@@H]3O[C@H](CO[C@@H]4OC[C@](O)(CO)[C@H]4O)[C@@H](O)[C@H](O)[C@H]3O)C1C2 (stereo not given in full) | inactive | inactive | inactive |  | 
23 | CC1OC(=O)C[C@@H]2C(C(=O)O)=CO[C@@H](O[C@H]3O[C@H](CO)[C@@H](O)[C@H](O)[C@H]3O)[C@H]12 (stereo not given in full) | inactive | inactive | inactive |  | 
24 | C=C1C(=O)O[C@@H]2/C=C(/C)[C@@H](OC(C)=O)C/C=C(\C)C[C@@H](OC(=O)/C(=C/CO)CO)[C@@H]12 | inactive | 7.09 µM (active) | 3.17 µM (active) |  | 
25 | CC(O)(C(=O)C1CC1(CO)COC1OC(CO)C(O)C(O)C1O)C1C(O)CC2C3CC=C4CC(O)CC(O)C4(C)C3C(O)CC21C (stereo not given) | inactive | 0.342 µM (active) | 0.383 µM (active) |  | 
